# Screens as filed in PubChem BioAssay.
# PostGolgi yeast: growth inhibition of a yeast mutant, post-Golgi transport screen | 98,000 tested, 0.9% active | post-Golgi transport phenotypic cell assay | inhibition, % at 10 µM;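 further: yeast cells grown in 1536-well plates; yeast grown about 18 h at 30C before absorbance read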
# hDAT+cocaine: modulates human dopamine transporter uptake under cocaine; Q01959; LLC-PK1 hDAT cells, [14C]-dopamine uptake with cocaine IC80; actives deviate in either direction; B-score at 10 µM; 110,000 tested, 1.3% active;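 active means Z score or B-score, a plate-position-corrected score, falls beyond the plate's 99.7% confidence bounds, in either direction; inactive means both scores lie inside the 99.7% bounds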;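 further: scored against the spread of the other compound wells on the same plate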
# Target sequence (Q01959 whole entry, looked up): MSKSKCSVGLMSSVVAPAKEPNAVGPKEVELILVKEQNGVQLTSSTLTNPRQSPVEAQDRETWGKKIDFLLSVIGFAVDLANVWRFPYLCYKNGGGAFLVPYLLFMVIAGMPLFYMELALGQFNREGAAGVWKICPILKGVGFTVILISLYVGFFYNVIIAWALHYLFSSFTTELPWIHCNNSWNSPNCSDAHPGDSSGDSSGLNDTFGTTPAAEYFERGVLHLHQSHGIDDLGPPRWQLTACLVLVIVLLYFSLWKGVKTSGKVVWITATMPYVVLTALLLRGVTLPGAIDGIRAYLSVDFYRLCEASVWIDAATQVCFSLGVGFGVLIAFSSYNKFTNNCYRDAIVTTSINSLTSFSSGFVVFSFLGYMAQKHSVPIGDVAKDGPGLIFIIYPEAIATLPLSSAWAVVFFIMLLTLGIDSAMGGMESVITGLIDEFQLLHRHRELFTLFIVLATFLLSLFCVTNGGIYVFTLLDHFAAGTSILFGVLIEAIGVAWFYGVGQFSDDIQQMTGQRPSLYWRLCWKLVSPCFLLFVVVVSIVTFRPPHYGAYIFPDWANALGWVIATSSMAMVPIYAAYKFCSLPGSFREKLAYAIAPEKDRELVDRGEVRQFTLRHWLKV
# PLAP activator: activates human placental alkaline phosphatase. P05187. purified PLAP enzyme, luminescent substrate read-out; hits give high values. activation fold at 20 µM. 96,000 tested, 1.2% active; in the data active means activation fold above about 2
# Cav3 T inh: inhibitors of human Cav3.2 T-type calcium channel | O95180 | Cav3.2-expressing cells, Fluo-4 calcium fluorescence FDSS; hits give low values | B-score at 10 µM | 100,000 tested, 4% active | AID 449739;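 active means single-dose well whose peak fluorescence ratio is a statistical outlier from its plate by either plate-standardised score or position-corrected B-score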
# PostGolgi ctrl: inhibits growth of the yeast control strain; 98,000 tested, 5% active; efflux-deficient yeast background strain, growth absorbance A615, 16 h; AID 738; inhibition, % at 10 µM
# * marks the source's active call; other numbers are inactive results; . = no result shown. A selection: hits, their analogues and other compounds. The true share with any hit is near 9.6%. Unless noted, no stated cut-off is given here; in the data, active means inhibition above about 30%; inactive means the rest.
SMILES,PostGolgi yeast,hDAT+cocaine,PLAP activator,Cav3 T inh,PostGolgi ctrl
O=C(O)CCCC(=O)Nc1cccc(-c2nc3ccccc3[nH]2)c1,1.6,0.313,1.1,-0.46,30.6*
COc1cc(OC)cc(-c2nnc(SCC(=O)N3c4ccccc4Sc4ccccc43)o2)c1,.,0.189,.,-2.7,.
CCCCSc1nnc(-c2cc(Br)ccc2N)c(=O)[nH]1,8.3,0.122,0.9,-0.0493,35.7*
Cc1nn(-c2ccccc2)c2c1C1(C(=O)N(C(C)C)c3ccccc31)C(C#N)=C(N)O2 (stereo not given),5.7,-0.0385,1,-2.05,12.9
C[C@H](NC(=O)c1nc[nH]c1C(=O)N[C@@H](CCCCNC(=O)OC(C)(C)C)C(=O)OC(C)(C)C)C(=O)OC(C)(C)C,.,1.63,.,-2.59,.
Brc1cccc(-c2nc(-c3ccncc3)no2)c1,12.6,1.65,0.9,-0.488,42.7*
O=C(CN1CCN(S(=O)(=O)c2ccc(F)cc2)CC1)Nc1ccc(Cl)c(C(F)(F)F)c1,0.2,.,1,.,32.5*
Cn1c(SCc2c(F)cccc2Cl)nnc1-c1cccs1,20.1,2.3*,0.8,0.446,3.3
COc1ccccc1C(=O)Nc1ccc(S(=O)(=O)N2CCc3ccccc32)cc1,3.8,1.71,1.9,-1.41,34.1*
CCCC(=O)NCCCc1nc2ccccc2n1C(C)C,2.8,-0.502,0.9,0.589,4.7
CCCCN(CCCC)CP(=O)(c1ccccc1)c1ccccc1,15.8,-1.16,1.3,-5.77*,16.3
CCCCCOc1ccc(Cl)cc1CN1CCOCC1,57.6*,0.497,1.6,-0.31,25.9
CCCCCCC(=O)N1CCC(c2nc3c(nnn3Cc3ccccc3Cl)c(=O)[nH]2)CC1,-4.1,0.499,1.6,-2.23,8.4
CC(=O)c1ccc(NC(=O)CSc2nnc(Cn3c(=O)sc4ccccc43)n2C)cc1,3.0,0.328,.,0.198,6.9
CCOC(=O)c1ccc(NC(=O)NC2CCN(CC(=O)NCc3ccc4c(c3)OCO4)CC2)cc1,18.0,-0.014,1.1,1.7,-2.7
Cc1nnc(NC(=O)CSc2ncnc3c2cnn3-c2ccccc2C)s1,-7.5,0.145,0.8,-1.04,3.5
O=C(COc1ccc(/C=N/NS(=O)(=O)c2ccccc2)cc1)Nc1ccc(F)cc1,-1.4,0.408,1.2,-6.01*,1.0
Cn1c(SCc2cc(=O)n3cc(Br)ccc3n2)nnc1C1COc2ccccc2O1 (stereo not given),3.8,-0.299,1.2,2.38,5.2
COc1ccc(C(=O)NC(NC(=S)Nc2ccc(S(N)(=O)=O)cc2)C(Cl)(Cl)Cl)cc1 (stereo not given),-2.5,-2.29*,1.3,0.749,15.5
CCOc1ccc(C2N(c3ccc(F)cc3)C(=O)C3CCCN32)cc1OC (stereo not given),-10.2,-0.0768,1.7,-0.284,5.2
Clc1ccc(-n2nnnc2-c2cnc(-c3ccncc3)nc2-c2cccs2)cc1,.,-0.554,.,-2.62,.
COc1ccc(OC)c(-c2cc(C(=O)N3CCN(c4ncccn4)CC3)c3ccccc3n2)c1,6.3,1.09,1.3,-0.345,27.3
Cn1c(SCC(=O)NCC2CCCO2)nnc1-c1ccc(S(=O)(=O)N2CCCC2)cc1 (stereo not given),25.6,0.282,1.1,0.849,27.8
COc1ccc(OC)c(/C=C/C(=O)c2ccc(Cl)cc2)c1,2.1,0.014,0.9,-2.8,21.1
CC(C)(C)c1csc(NC(=O)c2ccc(Cl)s2)n1,-2.0,-2.63*,1.2,-1.22,23.6
SMILES,PostGolgi yeast,hDAT+cocaine,PLAP activator,Cav3 T inh,PostGolgi ctrl
O=C(CSC1=Nc2ccccc2C2=NC(CC(=O)NC3CCCCC3)C(=O)N12)NCc1ccco1 (stereo not given),0.2,-0.0295,1.3,-0.71,-1.0
CCc1cc2c(SCC(=O)c3ccc(Cl)s3)ncnc2s1,-4.1,0.553,0.5,0.15,35.9*
Cc1ccccc1OCC(=O)N/N=C/c1cccn1C,0.0,-0.196,0.9,0.238,12.2
Cc1ccc(CNC(=O)C2CC(c3ccccc3F)=NO2)cc1 (stereo not given),.,-0.533,.,-2.09,.
Nn1cc(-c2ccccc2)nc1SCC(=O)N1CCN(S(=O)(=O)c2ccc3ccccc3c2)CC1,1.1,-0.572,1.1,0.111,8.4
COc1cccc(/C=N/n2c(SC)nnc2-c2ccccc2)c1O,-7.7,-0.175,1.4,-1.28,29.4
COc1ccc(-c2cn3c(C)c(C(=O)N4CCN(c5ccc(F)cc5)CC4)sc3n2)cc1,5.4,.,0.9,.,7.5
O=C(NCc1ccco1)c1ccc2c(=O)n(Cc3ccco3)c(SCC(=O)N3CCCC3)nc2c1,-5.3,2.2*,1.3,-0.271,0.1
COc1ccc(CCC(=O)N2CCN(S(=O)(=O)c3ccc4ccccc4c3)CC2)cc1,0.5,-0.218,1,-0.0926,36.7*
CCc1cc(C(c2ccc(F)cc2)N2CCOCC2)c(NC(=O)c2ccccc2)s1 (stereo not given),32.0*,0.0889,1.1,-1.05,11.4
Cc1[nH]ccc(=O)c1OC1OC(CO)C(O)C(O)C1O (stereo not given),.,0.983,.,1.26,.
Cc1ccc(NC(=O)NC2CCCCC2)cc1Cl,-10.6,-0.315,0.9,-0.705,11.1
CSc1nc(N)nc(SCC(=O)C23CC4CC(CC(C4)C2)C3)c1C#N,12.2,0.923,.,-2.32,60.1*
Cc1ccccc1CSc1nnc(-c2cccs2)n1Cc1ccco1,-3.0,0.302,1.1,-6.45*,23.0
CCOc1ccc(NC(=O)N(CCN(C)C)C(C)c2ccncc2)cc1 (stereo not given),-4.9,0.572,1,-0.0696,2.4
CCOC(=O)c1ccccc1NC(=O)CN(c1ccccc1)S(=O)(=O)N(C)C,-0.2,-0.302,0.9,-3.33,24.8
CCCn1c(SCC(=O)c2ccc(CC)cc2)n[nH]c1=O,2.8,-0.0666,1.5,-0.846,2.4
COc1ccc(N2CCN(c3oc(COc4ccccc4Cl)nc3C#N)CC2)cc1,-8.3,1.26,1.2,-2.31,7.5
N#Cc1nc(Cc2cccc3ccccc23)oc1N1CCCCC1,-2.8,0.000445,0.9,-0.134,36.1*
Cc1ccc(CSc2nc3ccccc3cc2C=O)cc1,74.6*,0.523,1,0.053,38.5*
COc1ccc(O)c(/C=c2/sc3nc4cc(C)c(C)cc4n3c2=O)c1,-5.5,0.571,1.3,-0.735,3.4
O/N=C1\CCCc2oc3c(c21)CCCC3,1.4,-1.7,1,-0.921,11.5
Cc1ccc2[nH]c(=O)c(C(c3nnnn3C3CCCC3)N(Cc3cccnc3)Cc3ccco3)cc2c1 (stereo not given),-5.5,-0.307,1,-2.12,5.0
COc1cc(CNC2CCCC2)cc(Cl)c1OCc1ccc(F)cc1,-0.8,0.834,1.6,-1.95,43.9*
CC(C)Cn1c(N)c(C(=O)COC(=O)c2cc(C3CC3)nc3ccccc23)c(=O)n(C)c1=O,.,2.02,.,-0.475,.
Cc1cc(C)n2c(SCc3ccc(Cl)cc3Cl)nnc2n1,-4.2,1.25,1,-0.346,35.5*
CN1CCN(c2ccc([N+](=O)[O-])cc2C(=O)c2ccc(Br)cc2)CC1,8.0,0.217,1.3,-1.77,20.8
